Screening data (PubChem BioAssay)
Sfp PPTase inh = blocks B. subtilis Sfp PPTase activity | Biochemical Sfp PPTase activity, qHTS | Potency, µM, for the others: largest response in the series, negative = inhibition, hits mostly inhibitors | 3.5% of 310,000 active;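 note: the enzyme is Sfp with the accession as filed and its product quenches rhodamine fluorescence; potency is the fitted concentration of half-maximal effect; 0% = enzyme reaction without inhibitor and -100% = no enzyme wells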
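Fluorescence-quenching assay: 15 nM Sfp-PPTase preincubated 15 min at room temperature with compound, then 5 uM rhodamine-CoA and 12.5 uM BHQ-2-labelled YbbR peptide added. Fluorescence (ex 525/em 598 nm) read at start and after 30 min; difference gives rate.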
G9a block = blocks human histone lysine methyltransferase G9a; AID 504332; 8.8% of 350,000 active; Potency, µM (top dose mostly 102 µM), inactives show top-dose activity, negative = inhibition, actives largely listed as inhibitors; G9a H3K9 monomethylation, AlphaScreen, 2 h; note: potency is the fitted concentration of half-maximal effect; nearly all actives have a fitted effect of over 75% in size
Target sequence (Q96KQ7 913-1193 limits assumed): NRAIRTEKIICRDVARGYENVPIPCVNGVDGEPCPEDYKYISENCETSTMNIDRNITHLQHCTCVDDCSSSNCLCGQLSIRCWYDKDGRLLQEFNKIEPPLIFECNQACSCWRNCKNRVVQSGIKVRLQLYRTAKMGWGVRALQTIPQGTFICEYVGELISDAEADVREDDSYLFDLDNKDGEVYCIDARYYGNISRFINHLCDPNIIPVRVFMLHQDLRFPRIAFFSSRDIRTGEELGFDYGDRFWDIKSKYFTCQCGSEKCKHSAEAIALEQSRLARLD
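G9a (20 nM) preincubated 15 min RT with compounds, then 500 nM biotinylated H3K9 peptide and 20 uM SAM added; 2 h RT reaction. Monomethyl-H3K9 product detected by AlphaScreen with anti-H3K9me1 antibody, streptavidin donor and anti-rabbit IgG acceptor beads.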
VDR inh = inhibitors of human vitamin D receptor; Potency, µM, inactives show max response, negative = inhibition, usual class: inhibitors; P11473; VDR-SRC2-3 peptide fluorescence polarization, 2 h; 0.93% of 400,000 active; note: potency is the fitted concentration of half-maximal effect
Target sequence (P11473 whole entry, looked up): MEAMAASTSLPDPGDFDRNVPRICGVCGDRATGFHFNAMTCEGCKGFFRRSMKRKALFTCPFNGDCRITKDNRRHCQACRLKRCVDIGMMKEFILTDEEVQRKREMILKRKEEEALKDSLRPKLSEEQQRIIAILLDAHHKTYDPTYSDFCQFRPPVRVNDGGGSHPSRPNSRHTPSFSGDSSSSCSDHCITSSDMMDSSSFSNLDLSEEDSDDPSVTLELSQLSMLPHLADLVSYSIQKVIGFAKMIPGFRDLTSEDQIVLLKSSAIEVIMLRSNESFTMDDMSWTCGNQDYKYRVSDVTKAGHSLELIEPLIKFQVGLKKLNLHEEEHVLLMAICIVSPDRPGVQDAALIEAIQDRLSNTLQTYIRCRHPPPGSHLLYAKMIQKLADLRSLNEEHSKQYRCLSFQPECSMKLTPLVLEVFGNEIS
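Measured by FP: displacement of SRC2-3 coactivator peptide from VDR by library compounds, following a two-hour ambient incubation.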
Mm-Cpn inhibitor = blocks the Methanococcus maripaludis chaperonin Mm-Cpn | Potency, µM (top dose mostly 76.9 µM), for inactives: at the top dose activity, negative = inhibition, usual class: inhibitors | 0.031% of 330,000 active | purified Mm-Cpn ATPase, ADP Transcreener TR-FRET; note: potency is the fitted concentration of half-maximal effect; nearly all actives have a fitted effect of over 80% in size
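25 nM Mm-CPN + cpd, 10 min 37°C; + 10 uM ATP, 30 min 37°C; buffer 30 mM Tris pH 7.4, 100 mM KCl, 5 mM MgCl2, 1 mM DTT; Transcreener ADP HTRF detection 30 min RT.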
PLK1 PBD block = inhibitors of human PLK1 polo-box domain binding | P53350 | Plk1 PBD binding of FITC phosphopeptide, fluorescence polarization | Potency, µM, without a hit: max response, negative = inhibition, most hits filed as inhibitors | 2.8% of 360,000 active; note: potency is the fitted concentration of half-maximal effect; series mostly up to about 57 µM; nearly all actives have a fitted effect of over 65% in size
CCT chaperon mod = modulators of cytosolic chaperonin (CCT/TRiC) activity. AID 651819. 0.3% of 360,000 active. purified chaperonin ATPase assay, HTRF ADP detection, 30 min. activity change, % (concentration not given with the values), hits read low; in the data active = activity change below about -30%
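TRiC (40 or 20 nM final, by batch activity) in 30 mM Tris pH 7.4, 100 mM KCl, 5 mM MgCl2, 1 mM DTT was treated with compound at 76 uM single dose, then 10 uM ATP, 30 min at 37 °C. ADP was read by HTRF Transcreener.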
The depositor's hits bear a star; ? = inconclusive; . = no result shown; [ ] = dose if it differs, or a comment. An excerpt weighted towards active compounds, which were near 10% of everything screened. Unless noted, calls come from the whole dose curve; as a rule, active = well fitted curve in the direction sought with a large enough effect; inconclusive = small, poorly fitted or top-dose-only effect, or another doubt; inactive = no such curve, though single readings can be large; an effect the other way counts as inactive or inconclusive. Unless noted, % is set by controls: 0 for no effect and ±100 for the full control effect.

SMILES	Sfp PPTase inh	G9a block	VDR inh	Mm-Cpn inhibitor	PLK1 PBD block	CCT chaperon mod
COc1cc(Cl)c(C)cc1NC(=O)Cn1cnc2sc(C)c(S(=O)(=O)N3CCCCC3)c2c1=O	.	-23.8%[59 µM]	-7.7%	.	.	.
Cc1ccc(C(=O)CC(SCC(=O)O)c2ccc([N+](=O)[O-])cc2)cc1 (configuration not stated)	-16.3%	25.1µM*	?	1.7%	-2.6%	-13.3
CC(C)OCCCNC1=C(Cl)C(=O)c2ccccc2C1=O	?	.	2.5%	-6.2%	-5.0%	0.4
COc1cccc(CN2CCN(C(=O)c3cccc(OC)c3)CC2)c1	79.4µM*	20µM*	-2.9%	-2.7%	-1.0%	1.6
COc1ccccc1NC(=O)Nc1nc(C(N)Cc2ccccc2)cs1 (configuration not stated)	.	.	.	.	-1.7%	-30.4*
N#CC1=C(N)OC2=C(CCC/C2=C/c2ccoc2)C1c1ccoc1 (configuration not stated)	39.8µM*	15.8µM*	.	0.3%	.	.
Cc1ccc(Oc2coc3cc(OCC(=O)NC4CCCCC4)ccc3c2=O)cc1	.	-5.4%[59 µM]	-0.2%	.	.	.
O=C(Nc1cccs1)Nc1c(F)cc(F)cc1Br	?	-5.5%[59 µM]	-16.0%	0.2%	-11.8%	1.3
O=C(CNC1CCCCCC1)Nc1ccc(N2CCCC2)cc1	-2.1%	28.2µM*	.	-2.7%	.	.
COc1cccc(N2CCN(C(=O)Cn3ncc4c(=O)oc5ccccc5c43)CC2)c1	.	6.9%[59 µM]	-13.1%	.	.	.
Cc1cccc(N2CCN(C(=O)c3cn(CC(C)C)c(=O)c4c3c3ccccc3n4C)CC2)c1C	.	6.8%[59 µM]	?	.	.	.
COc1ccc(CCNC(=O)CCCOc2ccc(C)cc2)cc1OC	-9.1%	-9.5%[59 µM]	50.1µM*	0.1%	23.8µM*	-0.9
Cc1cc(C)cc(NS(=O)(=O)c2ccc3oc(=O)ccc3c2)c1	-13.5%	-2.6%	3.6%	2.1%	-5.1%	-30.7*
CCN1C(=O)/C(=C/C=C2/SCCN2C)SC1=S	13.7%	8.91µM*	1.7%	-0.2%	25.0%	0.4
CC1=C(C(=O)NCc2ccc(C)cc2)C2(CCCCC2)OC1=O	.	4.4%[59 µM]	3.6%	.	.	.
Cc1nc(NC(=S)NC(=O)c2ccco2)sc1C(=O)N(C)C	22.4µM*	39.8µM*	10.5%	0.8%	-12.2%	2.3
O=C(CCS(=O)(=O)c1ccc(Br)cc1)N1CCCCCC1	11.6%	?	-4.2%	0.6%	-30.0%	-73.6*
COc1ccc(Cl)cc1N(C)C(=O)Cn1cnc2sc(C)c(S(=O)(=O)N3CCN(c4ncccn4)CC3)c2c1=O	.	?	-18.8%	.	.	.
O=C(c1ccc(S(=O)(=O)Cc2cc(F)ccc2F)c([N+](=O)[O-])c1)N1CCCC1	-8.5%	?	?	-4.2%	10.6µM*	-2.1
Cc1nn(-c2ccccc2)c(N)c1N=Nc1cccnc1	10.9%	?	-0.3%	-4.5%	-0.8%	-1.0
CCCOc1ccc(CNC(=O)C2CCCN(c3nc4c(C)cc(C)cc4s3)C2)cc1 (configuration not stated)	.	6.3%[59 µM]	-0.5%	.	.	.
O=C(NC(=S)NNC(=O)c1ccco1)c1ccc(F)cc1	-11.9%	12.6µM*	23.1%	1.6%	-14.7%	1.1
CC(C)c1cc(=O)n2[nH]c(N)nc2n1	79.4µM*	79.4µM*	4.1%	0.0%	-20.6%	-1.9
CCC(=O)N1c2nc(C(C)C)nn2C2(CCCCC2)[C@@H]2CCCC[C@@H]21	.	0.9%[59 µM]	5.1%	.	.	.
CSC1=NC2C(N1)N(C)C(=O)N2C (configuration not stated)	-19.6%	7.94µM*	-1.7%	-3.6%	-2.7%	-3.7
SMILES	Sfp PPTase inh	G9a block	VDR inh	Mm-Cpn inhibitor	PLK1 PBD block	CCT chaperon mod
Cc1ccc(S(=O)(=O)N2CCOCC2)cc1C(=O)NCC1CCCO1 (configuration not stated)	11.5%	.	-13.2%	1.9%	-8.1%	-10.5
CCn1cc(C(=O)NCc2ccccc2OC)c(=O)c2cc(S(=O)(=O)N3CCCCCC3)ccc21	.	-40.2%[59 µM]	-4.0%	.	.	.
O=C(CSc1nccc(=O)[nH]1)c1ccco1	-11.1%	?	-10.4%	2.0%	-17.4%	-4.3
Fc1ccc(-n2c(-c3ccco3)nc3nc4ccccc4nc32)cc1	5.4%	?	-8.6%	-0.3%	-7.4%	-3.4
O=C(CCn1c(=O)c2cccn2c2cccnc21)NCc1ccc(Cl)cc1	.	9.2%[59 µM]	11.7%	.	.	.
COc1ccc(CCN2C(=O)NC(NC(C)=O)(C(F)(F)F)C2=O)cc1OC (configuration not stated)	8.8%	-8.7%[59 µM]	-11.2%	-0.6%	-0.7%	-0.6
CC(C)(C)c1cc(-c2n[nH]c(=S)n2-c2ccccc2F)n[nH]1	12.5%	?	-9.6%	-2.8%	-11.3%	-0.7
COc1cccc(-c2ccc3ncnc(N(C)C)c3c2)c1	?	3.6%[0.501 µM]	-21.6%	.	.	.
COC(=O)c1sc2nc(-c3ccccc3)c3c(c2c1N)CCCC3	-16.7%	160.2%[59 µM]	-4.5%	1.1%	-10.0%	-5.1
O=C(NCCc1ccc(Cl)cc1)c1ccc(CSCc2cccc(Cl)c2)o1	.	7.6%[59 µM]	4.9%	.	.	.
COc1ccc(C2CC(c3ccc4ccccc4c3)=NN2C(=O)CSc2ncccn2)cc1 (configuration not stated)	-8.3%	39.8µM*	-1.1%	?	-10.0%	-1.1
O=C(CC1OC(=O)c2ccccc21)Nc1cc(S(=O)(=O)N2CCOCC2)ccc1OCC(F)(F)F (configuration not stated)	.	12.6µM*	-5.3%	-2.5%	1.8%	-0.9
CCc1ccc(Nc2n[n+](-c3ccccc3)c(-c3ccc(N(CC)CC)cc3)s2)cc1	50.1µM*	12.6µM*	-4.3%	?	49.1%	-1.0
NC(=S)Nc1cccc(-c2n[nH]c(=S)o2)c1	-9.4%	39.8µM*	2.5%	?	-23.8%	1.0
CO[C@H]1COC(=O)C/C=C\[C@@H](C)COC(=O)[C@@H](OCc2ccccc2)/C=C\[C@@H]1C	-3.2%	.	.	.	.	.
CC(C)[C@@H](CC(=O)N[C@@H]1CCCC[C@H]1C(=O)N[C@H](CC(=O)N[C@@H](CCC(=O)O)CC(=O)O)Cc1c[nH]c2ccccc12)NC(=O)C[C@H](Cc1ccccc1)NC(=O)[C@@H]1CCCC[C@H]1N	-6.5%	.	0.2%	.	.	.
CS(=O)(=O)N1CCN(c2ccccc2NC(=O)Cc2ccc(Cl)cc2)CC1	3.0%	-9.6%[59 µM]	14.7%	-0.4%	-9.0%	-32.3*
Cc1ccc(CCNC(=O)c2c(C)oc3ncn(CC(C)C)c(=O)c23)cc1	.	-19.2%[59 µM]	12.8%	.	.	.
